Assay results reported in ChEMBL document CHEMBL4513216, “Probing the Open Global Health Chemical Diversity Library for Multistage-Active Starting Points for Next-Generation Antimalarials” (ACS Infect Dis, 2020).
Screen size: about 68,000 compounds; about 2,700 (4%) showed an effect of 50% or more. The list comes from a sample in which strong results are over-represented; it also holds similar structures and randomly drawn compounds.

Test system: Plasmodium berghei
Assay: Screen against P. berghei liver stage (PbLuc), transformed with Luciferase, at 2uM
Format: functional, HepG2
Conditions: tested at 2 uM

Row | SMILES | INHIBITION
1 | CC(C)CNC(=O)CNc1c(NCc2ccco2)c(=O)c1=O | 10.93%
2 | CC(Cn1ccnc1)NC(=O)NCCc1ccc2c(c1)OCCO2 (stereo not given) | -14.3%
3 | Clc1cnccc1N1CCCOCC1 | -149.33%
4 | COCCNc1nc(C)nc2c1CCN(CC1CCC(N)CC1)CC2 (stereo not given) | 57.67%
5 | Fc1cccc(CN2CCOCC3(CCN(C4CCOCC4)C3)C2)c1 (stereo not given) | 30.29%
6 | Cc1cc(C2CCCN2C(=O)CN2C(=O)OC(C)(C)C2=O)on1 (stereo not given) | 40.83%
7 | O=C(NC1CCC1)[C@@H]1C[C@@H]2CCN(CCc3ccccc3)C[C@H]2O1 | -39.67%
8 | CN(Cc1noc(C2CC2)n1)C1CCN(CCS(C)(=O)=O)C1 (stereo not given) | -6.15%
9 | CC1CCN(C(=O)c2cccc3ncccc23)CC1 | -29.11%
10 | Cc1cc(NCCO)nc(-c2ccccc2O)n1 | -4.81%
11 | COCCN1CCC(NCc2c(F)cccc2F)C1 (stereo not given) | 28.54%
12 | CC(=O)N1CC[C@H]2OCC[C@@]2(C(=O)NCc2cnc(C)cn2)C1 | -41.74%
13 | O=C(CSc1nnc(N2CCNCC2)s1)Nc1ccccc1 | 48.59%
14 | CN(CC(F)(F)F)C(=O)CN1CCC(c2cc3ccccc3[nH]2)CC1 | -17.18%
15 | CS(=O)(=O)CCC(=O)Nc1cc(F)ccc1OCC1CCCO1 (stereo not given) | 6.31%
16 | COc1ccc(OCCN(C)Cc2nc3c(cnn3C)c(=O)[nH]2)cc1 | 72.31%
17 | CC(=O)N1CCC(CCNC(C)Cc2ccc(F)cc2)CC1 (stereo not given) | 63.1%
18 | CN1CC2(CNCCN(C(=O)Nc3ccccc3)C2)CC1=O (stereo not given) | 56.21%
19 | COc1ccc2c3c1CN(C(C)=O)CC3=CC(C)(C)CO2 | 22.01%
20 | CCN1CC(COc2ccccc2)Oc2ncccc2S1(=O)=O (stereo not given) | 55.73%
21 | O=C(CC1CC1)N(Cc1cccnc1)CC1CCN(C2CCCC2)CC1 | -53.72%
22 | Cc1ocnc1C(=O)N1CC[C@@H](O)[C@@H](O)[C@H](N2CCC(F)(F)CC2)C1 | 7.4%
23 | c1ccc(-c2noc(C3CCN(CCn4cccn4)CC3)n2)cc1 | 43.44%
24 | CC(C)Cc1noc(CNc2cccc(-c3nnnn3C)c2)n1 | -45.29%
25 | CC1CCCN(C(=O)CNC(=O)c2ccoc2)C1 (stereo not given) | -13.92%
26 | CCOc1ccc(C(=O)N(Cc2cnn(C)c2)C(C)C)cc1OCC | 23.42%
27 | COc1ncnc2c1CCN(C(=O)NCc1cccnc1)CC2 | 46.02%

Row | SMILES | INHIBITION
28 | O=C1[C@H]2CN(Cc3ccncc3)C[C@H]2CN1c1cncnc1 | 54.41%
29 | CCSc1ccc(C(=O)N2CCC3(CCC(=O)N(C)C3)CC2)s1 | -12.89%
30 | Cn1nccc1CCC(=O)N1CCC(c2cnccn2)CC1 | -14.13%
31 | Cc1ccc(OC(C)CNC(=O)c2c[nH]nn2)cc1 (stereo not given) | -9.5%
32 | Cc1ccc(-c2nc(CN3CCn4c(C)nnc4C3)cs2)o1 | 42.58%
33 | CCc1nc(C)c(C(=O)N(C)Cc2cnc3ccccn23)o1 | 52.81%
34 | O=C(NCCn1cc(Cl)cn1)C1CCN(C(=O)C2CC2)CC1 | 23.64%
35 | Cc1nn(C)c2cn(C(C)C(=O)NCc3ccncc3)nc12 (stereo not given) | 22.13%
36 | COCCc1noc(-c2ccc(=O)[nH]c2)n1 | -18.6%
37 | CC(NC(=O)CCCc1nc(C(C)(C)C)no1)c1nnc2n1CCC2 (stereo not given) | 19.04%
38 | CCCn1cnnc1CN(C)C(=O)C1CCC(=O)N(C2CCCC2)C1 (stereo not given) | 31.35%
39 | O=C(Cn1cccn1)NCC1CCN(Cc2cc3ccccc3[nH]2)C1 (stereo not given) | -0.59%
40 | Cc1ccc([C@@H]2CN(C(=O)c3csc(C)n3)C[C@H]2NC(=O)C2CC2)cc1 | -67.56%
41 | CCC1(C)Cc2ccccc2-c2nc(NCCCO)nc(O)c21 (stereo not given) | 44.7%
42 | CCn1ccc2ccnc(CC3CN(C(=O)Cn4ccnc4C)C3)c21 | 2.78%
43 | O=C(NCCCNC(=O)C1CCC1)NCCn1cccc1 | 7.33%
44 | CC(C)(C)n1ncc2c1CCCC2NCc1ccc2c(c1)CCO2 (stereo not given) | 64.67%
45 | Cc1nc2c(c(NC3CC3)n1)CCN(C(=O)C1(C#N)CC1)CC2 | -5.44%
46 | NC(=O)C1CCN(C(=O)NCc2ccccc2Cn2cncn2)CC1 | 64.07%
47 | COc1c(C2CCCN2C(=O)CCNc2ncccn2)c(C)nn1C (stereo not given) | 6.89%
48 | N#Cc1c(N)nc2c(c1-c1c[nH]nc1C1CCCCC1)COCC2 | -64.94%
49 | CN(Cc1ccco1)[C@@H]1CN(Cc2ccoc2)C[C@@H]2CCCO[C@@H]21 | -11.13%
50 | Cc1cnn(CC2CCCCN2Cc2ncc(C(C)(C)C)o2)c1 (stereo not given) | 30.91%
51 | FC(F)(F)c1cccc(N2CCC(NCc3cccnc3)CC2)c1 | 47.23%
52 | CCc1nn(C)c(Cl)c1CN1CCN(c2ccc(C(N)=O)cn2)CC1 | 33.16%
53 | CNC1CCCN(Cc2noc(C3CC3)n2)C1 (stereo not given) | 8.91%
54 | CCc1nnc(Nc2cccc(C3CCN(CC4CC4)CC3)n2)s1 | 20.71%

Row | SMILES | INHIBITION
55 | NC(=O)CCC1CCCN(Cc2cnc(N3CCCCC3)nc2)C1 (stereo not given) | 44.23%
56 | FC(F)(F)c1ccc2nc([C@H]3CCN(C4CCOCC4)C3)[nH]c2c1 | 54.16%
57 | Cc1nc(CC(=O)N2CCN(CCOc3ccccc3)CC2)cs1 | 65.5%
58 | CCc1nnc2n1CCN(c1nc(C)cc(N(C)C)n1)C2 | 62.51%
59 | CN(CCC(O)c1ccccc1)c1cc(N2CCOCC2)ncn1 (stereo not given) | -3.38%
60 | O=C1[C@@H]2CCN(C3CCOCC3)C[C@@H]2OCCN1Cc1cccnc1 | 4.08%
61 | COCC(=O)N1CCC2(COCc3cnc(-c4ccccc4)nc32)C1 (stereo not given) | -22.64%
62 | COCCN1C[C@H]2CCN(C(C)=O)CC[C@H]2S1(=O)=O | 43.05%
63 | O=C1CSC(c2ccc(Cl)cc2Cl)c2c(n(C3CCOCC3)[nH]c2=O)N1 (stereo not given) | 5.47%
64 | CCc1nsc(N2CCN(C(=O)COc3ccccc3)CC2)n1 | 61.82%
65 | Cc1nc(SC2CCN(c3sccc3C#N)C2=O)oc1C (stereo not given) | 32.26%
66 | CCC(CC)NC(=O)Cn1cc(-c2ccccc2)cn1 | -9.17%
67 | OCc1ccc(-c2c(-c3ccccc3)ncn2CCN2CCOCC2)o1 | -23.34%
68 | Cc1ccccc1C(=O)Nc1cnn(CC(=O)NC2CCCC2)c1 | -24.24%
69 | CCc1noc(C)c1C(=O)N1CCCCC1Cn1cc(C)cn1 (stereo not given) | -11.2%
70 | O=C(Nc1ccccc1F)N1CCN(Cc2noc(C3CC3)n2)CC1 | 11.1%
71 | COc1ccc(OC)c(CCNc2ncc(S(N)(=O)=O)s2)c1 | -0.95%
72 | CNS(=O)(=O)c1csc(C(=O)N(C)Cc2sccc2C)c1 | 46.97%
73 | O[C@H]1Cc2ccccc2[C@H]1Nc1ncccc1C(F)(F)F | -12.95%
74 | CC(C)CC(NC(=O)c1cccs1)c1nc2cccnc2n1C (stereo not given) | -19.86%
75 | CC(C)c1noc(-c2ccc(NCCCN3CCCC(O)C3)nc2)n1 (stereo not given) | 22.57%
76 | CCc1nc(CCNC(=O)NC2CC(=O)N(C(C)(C)C)C2)cs1 (stereo not given) | 3.62%
77 | O=C1CCC(c2ccccc2)(c2ccccc2)CN1CCO | 22%
78 | Cn1nnnc1SC1CCCN(c2cccc(F)c2)C1=O (stereo not given) | 14.65%
79 | Cc1ccc(-c2ncc(C(=O)N3CCN4CCCCC4C3)c(O)n2)cc1 (stereo not given) | 60.9%
80 | CCOC(=O)c1ccc(N2CCN(Cc3c(C)nn(C)c3Cl)CC2)nc1 | 55.7%
81 | Cc1nc(O)c2nnn(C[C@H]3CCCN3C(=O)C3CCCC3)c2n1 | 50.32%

Row | SMILES | INHIBITION
82 | CC(C)c1nccn1CCCNC(=O)c1ccc(-c2cncnc2)nc1 | 27.84%
83 | CCS(=O)(=O)CCN1CCN(C2CCC(C(C)C)CC2)CC1 (stereo not given) | 20.83%
84 | COCC(=O)Nc1nn(Cc2ccc(F)cc2)cc1Cl | -20.28%
85 | Cc1cc(CNc2nccc(N)n2)c2[nH]c(C)c(C)c2c1 | -5.41%
86 | CN1CCCCC1Cc1nc2c(cc1C(N)=O)CCC2 (stereo not given) | 62.39%
87 | c1cc(C2CCCN2CC2CC2)n[nH]1 (stereo not given) | 13.02%
88 | COc1ccc(OCc2cc(C(=O)N3C[C@@H](C)O[C@@H](C)C3)n[nH]2)c(Cl)c1 | 21.29%
89 | CCN(Cc1cccc(F)c1)Cn1nc(C)c2c(C)onc2c1=O | 9.17%
90 | Cc1noc(CCCC(=O)NC(C)c2ccc(Cl)s2)n1 (stereo not given) | 15.4%
91 | CC1CN(CC(=O)N2CCOCC2)CCN1Cc1nccn1C (stereo not given) | 66.27%
92 | Cc1nnc2n1CCN(CC(=O)N1CCc3ccccc3C1)C2 | 36.64%
93 | COCCNC(=O)C1CN(Cc2csc(C)n2)Cc2ccnn2C1 (stereo not given) | 47.54%
94 | CCN(CC)C(=O)c1ccc(CNc2ncc(C#N)cc2Cl)cc1 | 27.52%
95 | CSc1ccc(C(=O)C2CCCN(C(=O)CCn3cnnn3)C2)cc1 (stereo not given) | 35.13%
96 | COCCN(Cc1ccncc1)C(=O)C1COc2c(cccc2OC)C1 (stereo not given) | 45.82%
97 | CC(=O)c1ccc(-c2cnn(CC(=O)Nc3ccnn3C)c2)nc1 | 59.56%
98 | CCc1cnc(CN(C(C)=O)C2CCN(CCc3ccccc3)C2)o1 (stereo not given) | 51.94%
99 | CC(NC(=O)CCn1cccn1)c1cn(-c2ccccc2)nn1 (stereo not given) | 2.26%
100 | Cn1nnc2c1C(COCC1CC1)CN(C(=O)C1=CCCC1)C2 (stereo not given) | 22.68%
101 | O=C(Cn1ccc2ccc(Cl)cc21)NCc1ccc(C(=O)O)cc1 | 30.98%
102 | CCOC(=O)CNC(=O)NCc1cc(C)n(-c2ccccc2OC)c1C | 7.91%
103 | O=C1CCCN1Cc1nnc(SCc2ccc3c(c2)CCC3)o1 | 52.31%
104 | COC(=O)CCNC(=O)c1coc(COc2ccc(F)cc2)n1 | 56.16%
105 | Cc1csc(N2CCN(Cc3ccccn3)CC2C)n1 (stereo not given) | -13.94%
